About 79,000 compounds went through this panel and 15% of them were active in at least one assay; those are over-represented in the sample as a whole. Unmarked numbers belong to inactive results. The source made the active and inactive calls. Cut-off read from the data, not from the text of the source: active = growth inhibition above about 70%; inactive = the rest.
Legend:
[1] = NCI Yeast Anticancer Drug Screen. Data for the rad50 strain (AID 155);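 note: 0% = growth of vehicle-only cultures of the same strain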; conditions: S. cerevisiae rad50 strain growth inhibition, active compounds read high
Summary of the method: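 Relative growth inhibition (compound vs vehicle) was measured in yeast with a defined repair-gene alteration.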

[2] = NCI Yeast Anticancer Drug Screen. Data for the mec2-1 strain (AID 157); conditions: S. cerevisiae mec2-1 strain, active compounds read high
Summary of the method: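 Each compound was tested on mec2-1 yeast, a strain altered in DNA damage repair or cell cycle control. Growth inhibition is reported relative to vehicle.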

[3] = NCI Yeast Anticancer Drug Screen. Data for the sgs1 mgt1 strain (AID 161);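 note: 0% = growth of cultures given vehicle only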; conditions: S. cerevisiae sgs1 mgt1 strain, active compounds read high
Summary of the method: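 Read-out: growth inhibition vs vehicle controls. Cells: mutant yeast strain deficient in DNA damage repair.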

[4] = NCI Yeast Anticancer Drug Screen. Data for the cln2 rad14 strain (AID 165);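 note: 0% = growth equal to vehicle treated cultures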; conditions: S. cerevisiae cln2 rad14 strain, active compounds read high
Summary of the method: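 Test compounds were added to cln2 rad14 yeast cultures; inhibition of growth was then determined by comparison with vehicle treatment.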

[5] = NCI Yeast Anticancer Drug Screen. Data for the bub3 strain (AID 167); conditions: S. cerevisiae bub3 mutant strain, active compounds read high
Summary of the method: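 Screening used yeast with an engineered genetic alteration affecting cell cycle control. Compound-exposed cultures were compared with vehicle cultures, and reduced growth was taken as inhibition.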

[6] = NCI Yeast Anticancer Drug Screen. Data for the mlh1 rad18 strain (AID 175); conditions: S. cerevisiae mlh1 rad18 strain growth inhibition, active compounds read high
Summary of the method: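 Inhibition values reflect reduced growth of mutant yeast versus vehicle-treated controls following compound exposure; the mutations affect DNA damage repair.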

[7] = at 5.0 µM (retest, dose inferred, filed as 0.5)
[8] = at 50.0 µM (retest, dose inferred, filed as 5.0)

SMILES | growth inhibition [1, 7] [%] | growth inhibition [1, 8] | growth inhibition ([1]; at 50.0 µM) | growth inhibition [2, 7] | growth inhibition [2, 8] | growth inhibition ([2]; at 50.0 µM) | growth inhibition [3, 7] | growth inhibition [3, 8] | growth inhibition ([3]; at 50.0 µM) | growth inhibition [4, 7] | growth inhibition [4, 8] | growth inhibition ([4]; at 50.0 µM) | growth inhibition [5, 7] | growth inhibition [5, 8] | growth inhibition ([5]; at 50.0 µM) | growth inhibition [6, 7] | growth inhibition [6, 8] | growth inhibition ([6]; at 50.0 µM)
c1ccc2c(c1)Cc1nc3ccccc3nc1-2 | -33 | 93% (active) | 98.3% (active) | -42% | 93% (active) | 98.2% (active) | -59% | 86% (active) | 90.6% (active) | -56% | 88% (active) | 90% (active) | -65% | 90% (active) | 97.4% (active) | -118% | 92% (active) | 97.8% (active)
O=C(CCC1OCCO1)Nc1cc(NCc2ccccc2)ccc1OCc1ccccc1 | 1 | 48% | 71.2% (active) | 2% | 69% | 57% | -173% | 73% (active) | 89.4% (active) | 0% | 16% | 43.7% | 0% | 39% | 65% | 16% | 68% | 70.2% (active)
C1=C(C2=CCCc3ccccc32)c2ccccc2CC1 | -1 | 36% | 30.4% | -5% | 27% | 34.5% | -3% | 50% | 31.9% | -4% | 59% | -45.8% | -2% | 34% | 5.5% | -1% | 43% | 74.9% (active)
O=C(O)C1CC[N-]CC1.O=C(O)C1CC[N-]CC1.[Cl][Pt+2]([Cl])([Cl])[Cl] | 30 | 90% (active) | 97.6% (active) | 2% | 94% (active) | 85.2% (active) | 38% | 94% (active) | 94.1% (active) | 0% | 97% (active) | 81.7% (active) | 17% | 93% (active) | 90.2% (active) | 25% | 94% (active) | 88.8% (active)
COc1ccc(/C=N/Nc2cc(C)nc3cc4c(cc23)OCO4)c2ccccc12 | 20 | 88% (active) | 82.6% (active) | 6% | 81% (active) | 85.8% (active) | 22% | 91% (active) | 86% (active) | 0% | 24% | 57.6% | 8% | 37% | 97.9% (active) | 12% | 82% (active) | 94.8% (active)
O=C1C=C(OCC=C(C(F)(F)F)C(F)(F)F)C(=O)c2ccccc21 | -6 | 18% | 55.1% | 27% | 68% | 64.8% | 24% | 74% (active) | 66.9% | -1% | 25% | 49.4% | 1% | 52% | 67.2% | 45% | 67% | 80.3% (active)
Clc1ccc2ccc3cccnc3c2n1 | 9 | 95% (active) | -38.5% | 7% | 97% (active) | -9.5% | 0% | 86% (active) | -13.2% | -4% | 92% (active) | 7.9% | -7% | 98% (active) | 20.4% | 3% | 94% (active) | -25.1%
CCN1C(/C=C/c2ccc(O)c3ncccc23)CCC2CC(C)CCC21 (configuration not stated) | 20 | 94% (active) | 95.3% (active) | 12% | 97% (active) | 95.5% (active) | 62% | 96% (active) | 95.5% (active) | 10% | 90% (active) | 88.9% (active) | 30% | 94% (active) | 94% (active) | 41% | 94% (active) | 94.3% (active)
COc1ccc(C2C(C#N)(C#N)C2(C#N)C#N)cc1 | 16 | 98% (active) | 63.5% | 19% | 99% (active) | 96.5% (active) | 21% | 98% (active) | 98.3% (active) | 2% | 99% (active) | 88% (active) | 6% | 98% (active) | 94.8% (active) | 22% | 99% (active) | 92.7% (active)
CCCCOC(=O)c1n[nH]c(C)c1N=NN(C)C | 43 | 99% (active) | 99% (active) | 96% (active) | 99% (active) | 99% (active) | 95% (active) | 99% (active) | 99.2% (active) | 95% (active) | 99% (active) | 99.4% (active) | 84% (active) | 99% (active) | 99.2% (active) | 80% (active) | 99% (active) | 99.2% (active)
O=C(O)Cc1c[nH]c2ccccc12 | 46 | -3% | 51% | 31% | 7% | 64% | 42% | -2% | 94% (active) | 9% | -12% | 49% | 85% (active) | -8% | 92.5% (active) | 84% (active) | -2% | 91.2% (active)
COC(=S)S | 3 | 1% | 41.9% | -2% | 0% | 18.7% | 5% | 0% | -11.4% | -4% | -2% | -45.5% | -3% | -5% | 15.6% | 1% | 6% | -24.7%
COC1CC(OC(=O)c2ccccc2)C(OC(=O)c2ccccc2)C(C)O1 (configuration not stated) | -5 | -4% | 9.1% | -2% | -2% | 6.1% | -2% | -1% | 7.75% | -4% | -12% | -16.4% | 44% | 64% | 83.9% (active) | -1% | 2% | 1.9%
O=C(c1ccccc1)C(c1ccccc1)C1(O)C(=O)Nc2c(Cl)cc(Cl)cc21 (configuration not stated) | 13 | 13% | 92.8% (active) | -6% | -6% | 93.3% (active) | -18% | -18% | 92% (active) | -6% | -6% | 87% (active) | -5% | -5% | 93.2% (active) | 0% | 0% | 92.2% (active)
COc1cc(C2C(Cl)C(=O)N2NC(=O)c2ccccc2O)cc(OC)c1OC (configuration not stated) | -8 | 77% (active) | 76.3% (active) | -10% | 70% (active) | 70.5% (active) | 1% | 81% (active) | 78.8% (active) | -2% | 40% | 35.2% | -11% | 48% | 80.8% (active) | 6% | 87% (active) | 78.8% (active)
C=Cc1cc(O)cc2c1-c1ccc(O)c(C)c1CC2 | 10 | 99% (active) | 99.7% (active) | -22% | 100% (active) | 99.8% (active) | -1% | 99% (active) | 99.8% (active) | -3% | 99% (active) | 99.6% (active) | 10% | 99% (active) | 99.5% (active) | -5% | 99% (active) | 99.7% (active)
COC(=O)C(=O)N(c1cc(C)ccc1C)c1cc(C)ccc1C | -1 | 85% (active) | 96.2% (active) | 1% | 73% (active) | 95.3% (active) | 0% | 57% | 95% (active) | 6% | 26% | 63.1% | 3% | 59% | 94.3% (active) | -3% | 81% (active) | 92.7% (active)
Oc1cc2c(cc1C(c1ccc(Cl)cc1)N1CCOCC1)OCO2 (configuration not stated) | 1 | 98% (active) | 99% (active) | -1% | 99% (active) | 99.2% (active) | 7% | 99% (active) | 99% (active) | -8% | 83% (active) | 96.5% (active) | -7% | 98% (active) | 98.9% (active) | 0% | 99% (active) | 98.8% (active)
COC1OC(CO)C(O)C(OC(=O)c2ccc([N+](=O)[O-])cc2)C1OS(=O)(=O)c1ccc(C)cc1 (configuration not stated) | 2 | 0% | 31.8% | -1% | 7% | -0.1% | -1% | 0% | 18.7% | -1% | -1% | -2.5% | 2% | -2% | -0.2% | 27% | 7% | 10.6%

— PubChem BioAssay (NCI)
